IP6K1 inhibitor: Primary qHTS assay for small molecule inhibitors of Inositol hexaphosphate kinase 1 (IP6K1); Inositol hexakisphosphate kinase 1 (Homo sapiens), Q92551; IP6K1 kinase, ADP-Glo luminescence, 2 h; active compounds read low; activity change, % (series mostly up to about 58 µM); actives 0.81% (n = 140,000); AID 1645851, 2021; in the data active = activity change below about -25%; note: % is set by controls: 0 for no effect and ±100 for the full control effect
Target sequence (Q92551 whole entry, looked up): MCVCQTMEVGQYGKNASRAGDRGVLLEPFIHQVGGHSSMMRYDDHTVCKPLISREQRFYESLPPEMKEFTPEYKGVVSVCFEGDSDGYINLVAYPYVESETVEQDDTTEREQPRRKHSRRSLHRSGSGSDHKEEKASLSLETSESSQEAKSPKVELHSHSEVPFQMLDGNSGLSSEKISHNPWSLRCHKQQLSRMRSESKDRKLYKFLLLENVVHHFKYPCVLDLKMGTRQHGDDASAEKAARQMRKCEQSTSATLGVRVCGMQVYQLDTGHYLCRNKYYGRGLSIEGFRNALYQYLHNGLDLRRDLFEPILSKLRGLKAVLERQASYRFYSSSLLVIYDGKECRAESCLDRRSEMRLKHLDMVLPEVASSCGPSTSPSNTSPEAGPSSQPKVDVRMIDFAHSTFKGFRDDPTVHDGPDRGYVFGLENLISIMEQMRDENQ
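ADP-Glo luminescence measures ADP made by human IP6K1 during a 2 h RT reaction with ATP/IP6 (mix at 1.3 mM/130 uM); top library doses 57.5 and 19.1 uM final.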
KDM5B inhibitor: Primary screen for KDM5B Histone Demethylases FDH-coupled qHTS; actives 2.6% (n = 220,000); Potency, µM (highest dose often 57.7 µM), hits mostly inhibitors; AID 1347165, 2019; Lysine-specific demethylase 5B (Homo sapiens), Q9UGL1; KDM5B demethylase, FDH-coupled NADH fluorescence (FDH is formaldehyde dehydrogenase); note: potency is the fitted concentration of half-maximal effect; 0% is about no effect; nearly all actives have a fitted effect of over 70% in size
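Coupled FDH/NAD⁺ fluorescence readout. KDM5BΔAP 200 nM final; compound titration, 10 min RT preincubation; substrate mix 12.5 µM H3K4me3, 25 µM 2-OG, 50 µM Fe(II), 100 µM ascorbate, 0.25 mM NAD⁺, 0.25 U/mL FDH; ΔRFU over 30 min.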
SNCA expr inhib: Primary qHTS assay for inhibitors of alpha-synuclein gene (SNCA) expression; HEK-293 SNCA-luciferase knock-in, luminescence, 24 h; Potency, µM (doses to about 57.2 µM), for inactives: top-dose activity change, negative = inhibition, most hits filed as inhibitors; actives 0.17% (n = 140,000);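 note: potency is the fitted concentration of half-maximal effect; plate controls were DMSO cells for no effect and cell-free wells for full effect; nearly all actives have a fitted effect of over 45% in size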
HEK293 viab: GF-AFC viability counterscreen for inhibitors of alpha-synuclein gene (SNCA) expression; HEK-293-SNCA-luc viability, GF-AFC fluorescence, 24 h; Potency, µM (series often up to 57.1 µM), without a hit: top-dose activity change, negative = cytotoxicity, hits mostly cytotoxic; actives 0.12% (n = 150,000);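 note: potency is the fitted concentration of half-maximal effect; 0% = DMSO-treated cells and -100% = medium-only wells without cells; nearly all actives have a fitted effect of over 30% in size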
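Cytotoxicity counterscreen: after 24 h compound treatment of genome-edited SNCA-luciferase HEK-293 cells, live-cell protease substrate GF-AFC read by fluorescence after 30 min; activity scaled between DMSO (0%) and medium-only (-100%), curves Hill-fitted.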
* marks the source's active call; other numbers are inactive results; i = inactive; ? = inconclusive; . = no result shown; [ ] = dose if it differs, or a comment. Rows were chosen to be rich in hits. Some 2.9% of all compounds tested hit in one or more screens of this group. Unless noted, calls come from the whole dose curve; as a rule, active = well fitted curve in the direction sought with a large enough effect; inconclusive = small, poorly fitted or top-dose-only effect, or another doubt; inactive = no such curve, though single readings can be large; an effect the other way counts as inactive or inconclusive.

SMILES | IP6K1 inhibitor | KDM5B inhibitor | SNCA expr inhib | HEK293 viab
Cc1ccc(-n2nnnc2SC(C(=O)N2CCCCC2)c2ccccc2)c(C)c1 (centres undefined) | . | i | . | .
CCc1noc(-c2ccn3c(CNC(=O)c4ccncc4)nnc3c2)n1 | 5 | 25µM* | ? | 6%
CC(C)Sc1ncc(Cl)c(C(=O)Nc2ccc(S(=O)(=O)N(C)c3ccccc3)cc2)n1 | -11 | ? | -9% | 0%
COc1ccc(-c2cn3c(n2)CO[C@@H](CNS(C)(=O)=O)C3)cc1 | -9 | ? | 31%[87.6 µM] | -7%[87.6 µM]
COc1ccc(-c2cc3c(=O)n(CCNC(=O)c4c(F)cccc4F)ccn3n2)cc1 | 3 | 22µM* | 5% | 0%
CC(=O)Nc1cccc(-c2cc(-c3c(C)noc3C)c3cncn3c2)c1 | -5 | 40µM* | 35%[87.6 µM] | 3%[87.6 µM]
Cc1cccc(-n2c(=O)c3ccccc3n(Cc3ccccc3C#N)c2=O)c1 | -4 | i | 5% | ?
CC(C)CCNC(=O)c1ccc(-c2ccc(N3CCSCC3)nc2)cc1 | 9 | 22µM* | 2% | -13%
CCc1noc(-c2cccn3c(CNC(=O)c4ccc(Cl)cc4)nnc23)n1 | 9 | ? | -16% | -4%
FC(F)(F)c1cc(Nc2cnc3ccc(N4CCOCC4)nn23)ccc1Cl | -17 | 32µM* | -8%[87.6 µM] | 15%[87.6 µM]
O=C(CCc1ccccc1)N1CCNc2cnc(Nc3cccc(C(F)(F)F)c3)nc2C1 | -6 | 25µM* | -18% | -7%
Cc1ccccc1-n1nc(-c2c(C)nc3scc(CC(=O)NC(C)C)n3c2=O)cc1C | 5 | 28µM* | -9% | 1%
CCN(C(=O)C1CCC(CNS(=O)(=O)c2cccc3nsnc23)CC1)c1ccc(C)c(C)c1 (centres undefined) | 21 | i | 22% | 6%
O=C(c1ccc(F)cc1Cl)N1CCc2c(nc3cc[nH]n3c2=O)C1 | 8 | 28µM* | -6% | 7%
Cc1ccc(/C=C2\Oc3cc(OS(=O)(=O)c4ccc(C)cc4)ccc3C2=O)cc1 | . | i | . | .
COc1ccc(CN2CCOc3nc(-c4cccc(NC(C)=O)c4)ncc3C2=O)cc1 | 4 | ? | 11%[87.6 µM] | -2%[87.6 µM]
COc1ccc(Cl)cc1NC(=O)Cn1c(N2CCC(C)CC2)nc(C)cc1=O | 11 | 28µM* | -27% | 11%
CCCNC(=O)NCC1c2cc(OC)c(OC)cc2CCN1C(=O)NCC (centres undefined) | 4 | i | -6% | 1%
CN1CCN(c2cc(=O)c3ccnc(-c4ccc(CO)cc4)c3o2)CC1 | -15 | 35µM* | 1%[87.6 µM] | 2%[87.6 µM]
Fc1ccc(-c2nc(-c3cccs3)c(-c3cccs3)[nH]2)cc1 | -6 | ? | -5% | -11%
Cc1cccc(-c2[nH]c(C(C)(C)C)nc2-c2ccc3c(c2)OCO3)n1 | . | . | -31% | -16%
CCCNc1cc(N2CCC(CCC(=O)NCC)CC2)ncn1 | 12 | i | 2.5µM* | -15%
CC(C)c1cc(C(=O)NC2CCN(c3ncccc3C#N)CC2)n(C)n1 | -5 | 22µM* | ? | -18%
COc1ccccc1-c1ncc2c(n1)OCCN(Cc1ccc(F)cc1F)C2=O | 9 | 35µM* | 15%[87.6 µM] | 3%[87.6 µM]
Cc1cc(CNC(=O)c2cc(-c3ccc(N4CCOCC4)cc3)cc3c2OCCN3C)no1 | -21 | ? | -11% | 3%
SMILES | IP6K1 inhibitor | KDM5B inhibitor | SNCA expr inhib | HEK293 viab
O=C(NCCC1=CCCCC1)c1cccnc1N1CC2CC(C1)[C@H]1CCCC(=O)N1C2 (some centres undefined) | 14 | 28µM* | -15% | -23%
COc1ccc(NC(=O)c2cc3n(n2)CC(c2ccc4c(c2)OCO4)OC3)cc1OC (centres undefined) | 5 | i | 1% | -4%
Cc1noc(-c2cccn3c(CNC(=O)c4ccccc4)nnc23)n1 | -6 | 28µM* | 4% | 0%
Cc1nn(CC(=O)NCc2ccc(Cl)cc2)c(=O)c2cc3sccc3n12 | -9 | i | 4% | 7%
O=c1c(-c2cccs2)nc2cnc(N3CCNCC3)nc2n1Cc1cccs1 | . | . | 18µM* | ?
Cc1ccsc1CNC(=O)c1cnccn1 | . | i | . | .
CN(C)c1ccc(C(=O)N2CCN3C(=O)c4cc(-c5ccc6c(c5)OCO6)ccc4NC(=O)[C@H]3C2)cc1 | 15 | 35µM* | ? | 1%
O=C(NCC1CCCO1)N1CCc2c(nc3cc(-c4ccccc4Cl)[nH]n3c2=O)C1 (centres undefined) | 25 | 20µM* | -19% | 3%
CCn1c(=O)c2cc(C(=O)N(C)c3ccccc3C)sc2c2ccccc21 | . | i | . | .
COc1ccc(C(=O)N2CCCN(c3cc(-c4ccc(OC)cc4)[nH]n3)CC2)cc1 | 3 | i | 6% | -10%
Cc1ccc(OCC(=O)N2CCC(Cc3nc(-c4cnccn4)no3)CC2)cc1 | -2 | i | -34% | -15%
COc1nccnc1NC1CCN(C(=O)Cc2ccccc2)CC1 | -14 | ? | -21% | -5%
CCNC(=S)N/N=C(/C)C1CCCCC1 | . | i | . | .
Cc1noc(-c2ccn3c(CNC(=O)c4ccco4)nnc3c2)n1 | 7 | 28µM* | 28% | 9%
O=C(NCc1cccnc1)c1nc(-c2ccc(Cl)cc2)c2ccccn12 | 15 | 28µM* | -1% | -1%
COc1ccc(CN[C@H]2C[C@H]3C(=O)NC[C@@H](CCC(=O)NCc4ccccc4)N3C2)cc1 | 4 | 35µM* | 27% | -2%
CCN(CC)c1cc(CCC(=O)NCCCN2CCN(C)CC2)ccn1 | 2 | 25µM* | 26% | -7%
COc1cccc(-c2cc3c(=O)n(CCNC(=O)c4ccc(C(C)(C)C)cc4)ccn3n2)c1 | -14 | 25µM* | -13% | -16%
Cc1ccc(-c2ccc3nnc(CNC(=O)Cc4cccc(C)c4)n3n2)cc1 | -14 | ? | -9% | -8%
O=C1Nc2ccc(-c3ccccc3F)cc2C(=O)N2CCN(C(=O)c3ccco3)C[C@@H]12 | -1 | 35µM* | -8%[87.6 µM] | 0%[87.6 µM]
O=c1c2nc(-c3ccccc3)ccc2ncn1Cc1ccccn1 | 18 | 40µM* | -19%[87.6 µM] | -5%[87.6 µM]
Cc1c(-c2cccc(NC(=O)Cc3ccccc3)c2)nc2ncccn12 | 1 | ? | 98% | 7%
COc1ccc(C(=O)N[C@H]2CO[C@H]3[C@@H]2OC[C@@H]3Nc2nccc(-c3cccs3)n2)cc1 | -8 | ? | 22% | ?
Cc1ccn2c(C(=O)N3CCCn4nc(C(O)CO)cc4C3)nnc2n1 (centres undefined) | 24 | 32µM* | 9% | -4%
O=C(O)CCC(=O)N[C@H]1CCN2C(=O)c3cc(/C=C/c4ccccc4)ccc3NC(=O)[C@H]12 | -9 | 40µM* | -6%[87.6 µM] | -12%[87.6 µM]
